Screening data as filed in PubChem.
HEK cytotox: HEK 293 cell cytotoxicity. HEK 293 viability, ATP luminescence (CellTiter-Glo), 48-72 h. hit rate 6.6% among 94,000. Potency, µM (titrated, usually from 115 µM), without a hit: at the top dose activity change, negative = cytotoxicity, hits mostly inhibitors; active = well fitted curve in the direction sought with a large enough effect; inconclusive = small, poorly fitted or top-dose-only effect, or another doubt; inactive = no such curve, though single readings can be large; an effect the other way counts as inactive or inconclusive; also: % is scaled to controls: 0 for no effect and ±100 for the full control effect; nearly all actives have a fitted effect of over 60% in size
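Viability of HEK 293 cells, plated at 250 cells/well, was judged by cellular ATP after compound treatment for 48 or 72 hr. Luminescence was imaged 10 min after CellTiter-Glo addition at room temperature.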
hNpr1 antagonist: human Npr1 receptor antagonism. AID 1347048. Potency, µM (top dose mostly 46.3 µM), inactives show at the top dose activity change, negative = inhibition, actives largely listed as inhibitors. hit rate 1.6% among 76,000. P16066. HEK293 hNpr1 GloSensor cGMP, ANP-stimulated luminescence; also: % is scaled to controls: 0 for no effect and ±100 for the full control effect; nearly all actives have a fitted effect of over 60% in size
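HEK293 cells stably expressing human Npr1 and cGMP GloSensor pGS-40F, loaded 2 h with 2% GloSensor reagent, given compound 30 min at room temperature. Luminescence read before and 20 min after 0.1 nM hNppA.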
3T3 cytotox: NIH 3T3 cell cytotoxicity. NIH 3T3 viability, CellTiter-Glo ATP luminescence, 48-72 h. AID 1345082. hit rate 4.3% among 94,000. Potency, µM (top dose mostly 96.7 µM), inactives show at the top dose activity change, negative = cytotoxicity, hits mostly inhibitors; active = well fitted curve in the direction sought with a large enough effect; inconclusive = small, poorly fitted or top-dose-only effect, or another doubt; inactive = no such curve, though single readings can be large; an effect the other way counts as inactive or inconclusive; also: % is scaled to controls: 0 for no effect and ±100 for the full control effect; nearly all actives have a fitted effect of over 55% in size
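NIH 3T3 cells at 400 cells/well received 23 nL of compound by pintool and were incubated 48 or 72 h at 37 °C. Viability was read as ATP-coupled CellTiter-Glo luminescence.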
FLuc inh: inhibitors of firefly (Photinus pyralis) luciferase | P08659 | Potency, µM (series often up to 115 µM), actives largely listed as inhibitors | purified P. pyralis luciferase, luminescence, biochemical | hit rate 2.5% among 76,000; active = well fitted curve in the direction sought with a large enough effect; inconclusive = small, poorly fitted or top-dose-only effect, or another doubt; inactive = no such curve, though single readings can be large; an effect the other way counts as inactive or inconclusive; also: % is scaled to controls: 0 for no effect and ±100 for the full control effect; nearly all actives have a fitted effect of over 65% in size
Target sequence (P08659 whole entry, looked up): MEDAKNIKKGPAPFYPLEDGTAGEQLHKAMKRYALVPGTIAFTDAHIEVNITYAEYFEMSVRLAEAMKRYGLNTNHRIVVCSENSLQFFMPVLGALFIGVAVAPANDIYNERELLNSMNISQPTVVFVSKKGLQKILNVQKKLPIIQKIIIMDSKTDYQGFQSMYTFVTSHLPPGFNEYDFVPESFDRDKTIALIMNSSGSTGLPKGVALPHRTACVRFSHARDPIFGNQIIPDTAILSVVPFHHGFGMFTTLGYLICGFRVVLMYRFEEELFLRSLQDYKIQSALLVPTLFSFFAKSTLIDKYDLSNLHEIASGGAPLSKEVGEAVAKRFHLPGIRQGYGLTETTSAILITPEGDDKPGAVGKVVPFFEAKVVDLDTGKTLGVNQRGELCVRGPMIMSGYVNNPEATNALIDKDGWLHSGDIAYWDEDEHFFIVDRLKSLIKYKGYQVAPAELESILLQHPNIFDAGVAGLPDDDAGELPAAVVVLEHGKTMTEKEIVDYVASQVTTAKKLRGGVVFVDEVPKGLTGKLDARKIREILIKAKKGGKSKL
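Cell-free enzyme assay, 10nM P. pyralis luciferase, luciferin and ATP each at 10uM. Inhibition profiled over a 6-point titration, read as luminescence.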
Npr1 antag conf: confirmation of human Npr1 natriuretic peptide receptor antagonists; shares compounds with hNpr1 antagonist; HEK293 hNpr1 cGMP GloSensor luminescence, ANP-stimulated; Potency, µM (series often up to 57.6 µM), without a hit: top-dose activity change, negative = inhibition, hits mostly inhibitors; hit rate 76% among 1,400; also: nearly all actives have a fitted effect of over 70% in size
Npr2 selectivity: hNpr2 antagonism, selectivity versus Npr1. hit rate 67% among 1,400. shares compounds with hNpr1 antagonist. HEK293 hNpr2 GloSensor cGMP luminescence, CNP-stimulated. Potency, µM (top dose mostly 57.6 µM), without a hit: at the top dose activity change, negative = inhibition, most hits filed as inhibitors; also: nearly all actives have a fitted effect of over 70% in size
FLuc inh counter: inhibits firefly luciferase, false Npr1 antagonist flag; hit rate 0.7% among 1,400; purified FLuc enzyme, luminescence, Km substrate; AID 1347047; Potency, µM (series often up to 57.6 µM), for the others: at the highest dose activity change, negative = inhibition, hits mostly inhibitors; shares compounds with hNpr1 antagonist; active = well fitted curve in the direction sought with a large enough effect; inconclusive = small, poorly fitted or top-dose-only effect, or another doubt; inactive = no such curve, though single readings can be large; an effect the other way counts as inactive or inconclusive; also: 0% is about no effect
GloSensor cGMP: reduces cGMP signal in GloSensor control cells; shares compounds with hNpr1 antagonist; HEK293 GloSensor cGMP, SNP-stimulated, luminescence; Potency, µM (doses to about 57.6 µM), for inactives: at the highest dose activity change, negative = inhibition, hits mostly inhibitors; hit rate 69% among 1,400; also: % is scaled to controls: 0 for no effect and ±100 for the full control effect; nearly all actives have a fitted effect of over 70% in size
* hit, by the source's call; i = inactive; ? = inconclusive; · = no result shown; [ ] = remark or other dose. An excerpt weighted towards active compounds, which were near 11% of everything screened. Unless noted, calls follow the shape of the full dose curve. Potency is read from the fitted curve at half-maximal effect.

SMILES	HEK cytotox	hNpr1 antagonist	3T3 cytotox	FLuc inh	Npr1 antag conf	Npr2 selectivity	FLuc inh counter	GloSensor cGMP
O=C(NC[C@H]1Cn2c(-c3ccc4c(c3)OCCO4)cnc2CO1)Nc1ccccc1	100µM*	?	89µM*	i	?	?	-13%[86.2 µM]	-25%[86.2 µM]
Cc1cccc(CC(=O)N2CCC(n3cc(-c4nc(-c5ccccc5)no4)nn3)CC2)c1	-7%	-3%	i	i	·	·	·	·
COc1ccc(Cl)cc1C(=O)N1CCC[C@H]1c1nc(-c2ccc(C)cc2)no1	?	-12%	?	i	·	·	·	·
OCCC1CN(Cc2cccn2-c2nccs2)CCN1Cc1ccc(F)c(F)c1 (centres undefined)	?	-6%	-24%	i	·	·	·	·
O=C(NC1CCCN(c2ccc3nnc(C4CC4)n3n2)C1)c1ccccc1F (centres undefined)	-18%	·	?	·	·	·	·	·
O=C(Nc1cccc(F)c1)C1CCN(c2cc(C(F)(F)F)ncn2)CC1	?	11µM*	?	i	22µM*	?	0%	19µM*
COc1cccc(CN2CCCC(c3nc(-c4cccnc4)no3)CCNC(=O)CC2)c1 (centres undefined)	?	2%	?	i	·	·	·	·
OC(CCc1ccccc1)C1CCN(Cc2nc(-c3ccccn3)no2)CC1 (centres undefined)	-14%	-5%	-29%	i	·	·	·	·
O=C(NCC12CCC=C1N(CC1CC1)C(=O)CC2)Nc1cccc(F)c1 (centres undefined)	-16%	-13%	-17%	i	·	·	·	·
COc1cccc(CC(=O)N2CCCn3nc(C)c(-c4ccccc4Oc4ccccc4)c32)c1	45µM*	?	?	i	?	19µM*	1%	-17%
CN(C)C(=O)c1ccc(CC2CCN(C(=O)CC3CCCCC3)CC2)cc1	35µM*	11µM*	?	i	15µM*	19µM*	3%	15µM*
Cc1cc(F)ccc1OC1CN(Cc2ccc(F)cc2)C1	?	0%[70.6 µM]	?	i	·	·	·	·
COc1ccccc1C(=O)NC1CCN(c2cc(C(F)(F)F)nc(C)n2)CC1	?	?	?	i	?	-29%	3%	?
CC[C@H]1CN(S(=O)(=O)c2ccc(OC)cc2)CC[C@H]1CC(=O)NCCSC	?	4%[70.6 µM]	-28%[174 µM]	i	·	·	·	·
Cc1ccc(CNC(=O)CCC2CCN(S(=O)(=O)c3ccccc3)CC2)cc1	-24%	-24%	?	i	-17%	-11%	3%	-13%
CC1(C)[C@H](Cc2cc(CN3CCN(c4ccccc4)CC3)on2)C[C@@H]1NC(=O)Nc1ccc(F)cc1	?	13µM*	?	i	19µM*	22µM*	3%	19µM*
CCCS(=O)(=O)N1CC(c2nc(-c3ccncc3)no2)C1	-15%	·	-21%	·	·	·	·	·
Cc1ccc(C)c(CNC(=O)[C@@H]2CN(S(C)(=O)=O)C[C@H]2c2ccncc2)c1	-5%	·	-23%	·	·	·	·	·
N#Cc1cccc(NC(=O)O[C@@H]2CO[C@H]3[C@@H]2OC[C@@H]3Nc2nccc(-c3cccc(F)c3)n2)c1	10µM*	11µM*	22µM*	i	19µM*	19µM*	1%	19µM*
CCCC1c2nccn2CCCN1C(=O)c1n[nH]c(=O)c2ccccc12 (centres undefined)	-4%	0%	-2%	i	·	·	·	·
CC(C)CCN1CCC2(CC1)COc1ccccc1NC2=O	-3%[172 µM]	-4%[70.6 µM]	-20%[138 µM]	i	·	·	·	·
CCNC(=O)N1CCC(c2nc(-c3cccn3C)no2)CC1	-9%	·	-25%	·	·	·	·	·
O=C1NCc2ccccc2CC12CCCN(Cc1ccccc1F)C2 (centres undefined)	-12%	·	5%	·	·	·	·	·
O=C1COc2ccc(NCc3cccs3)nc2CN1CCOc1ccccc1	89µM*	14µM*	?	i	20µM*	22µM*	6%[86.2 µM]	18µM*
O=C(C1CC1)N1CC[C@H](c2nc3ccccc3s2)C1	-12%[230 µM]	4%[70.6 µM]	-8%[174 µM]	i	·	·	·	·
SMILES	HEK cytotox	hNpr1 antagonist	3T3 cytotox	FLuc inh	Npr1 antag conf	Npr2 selectivity	FLuc inh counter	GloSensor cGMP
O=C(c1cccnc1)N1CCN(c2cc(-c3cccs3)[nH]n2)CC1	?	-3%	-15%	i	·	·	·	·
Cc1ccc(C(=O)N2CCC3(CC2)N=C(c2ccc(Br)cc2)NO3)cc1	?	16µM*	-22%	i	22µM*	19µM*	2%	19µM*
CCN1c2cc(C(=O)Nc3cc(OC)cc(OC)c3)ccc2C(=O)N2CCCCCC21 (centres undefined)	?	-26%	?	i	·	·	·	·
O=C(CCc1ccccc1)N1CCC(c2nc(C3CCOCC3)no2)C1 (centres undefined)	-11%	-18%	-10%	i	-17%	-2%	-2%	-12%
O=C(NCc1cccs1)c1csc(N2CCN(c3ccccc3F)CC2)n1	?	-28%	?	i	?	?	-2%	?
CCN(CC)C(=O)N1CC(Oc2cccc(-c3nc(C)no3)c2)C1	?	0%	-16%	i	·	·	·	·
Cc1nn2c(c1-c1ccccc1Oc1ccccc1)N(Cc1cccc(O)c1)CCC2	22µM*	2.5µM*	14µM*	i	11µM*	25µM*	0%[86.2 µM]	11µM*
CCc1cnc(N2CCC(Oc3cnc4c(ccn4CCN[S+](C)(=O)[O-])c3)CC2)nc1	?	6.3µM*	?	i	6.9µM*	9.7µM*	2%	6.9µM*
C#CCNC(=O)[C@@H]1CCCN1c1nccc(Nc2ccccc2OC)n1	-5%	·	-5%	·	·	·	·	·
COc1cc(CN2CCC(C)(c3noc(C4CCOCC4)n3)CC2)cc(OC)c1	-4%	?	-8%	i	?	?	0%	3%
Cc1ccc(OCCC2CCN(C(=O)CCCC(=O)n3nc(C)c4ccccc43)C2)cc1 (centres undefined)	40µM*	10µM*	?	i	11µM*	14µM*	0%	11µM*
O=C([C@H]1CCCN1C(=O)c1ccccc1F)N1CCC(N2CCOC2=O)CC1	i	·	3%	·	·	·	·	·
COCCCn1c(=O)c(C(=O)N2CCN(C(=O)NC3CCCC3)CC2)nc2cccnc21	4%	·	-16%	·	·	·	·	·
